Experimental data from US20220289795, “EFFICIENT METHOD FOR PREPARING PPR PROTEIN AND USE OF THE SAME” (EditForce, Inc., published 2022).

Biological target: T1, v3.1_PPR16 (Artificial Sequence)
T1 chain: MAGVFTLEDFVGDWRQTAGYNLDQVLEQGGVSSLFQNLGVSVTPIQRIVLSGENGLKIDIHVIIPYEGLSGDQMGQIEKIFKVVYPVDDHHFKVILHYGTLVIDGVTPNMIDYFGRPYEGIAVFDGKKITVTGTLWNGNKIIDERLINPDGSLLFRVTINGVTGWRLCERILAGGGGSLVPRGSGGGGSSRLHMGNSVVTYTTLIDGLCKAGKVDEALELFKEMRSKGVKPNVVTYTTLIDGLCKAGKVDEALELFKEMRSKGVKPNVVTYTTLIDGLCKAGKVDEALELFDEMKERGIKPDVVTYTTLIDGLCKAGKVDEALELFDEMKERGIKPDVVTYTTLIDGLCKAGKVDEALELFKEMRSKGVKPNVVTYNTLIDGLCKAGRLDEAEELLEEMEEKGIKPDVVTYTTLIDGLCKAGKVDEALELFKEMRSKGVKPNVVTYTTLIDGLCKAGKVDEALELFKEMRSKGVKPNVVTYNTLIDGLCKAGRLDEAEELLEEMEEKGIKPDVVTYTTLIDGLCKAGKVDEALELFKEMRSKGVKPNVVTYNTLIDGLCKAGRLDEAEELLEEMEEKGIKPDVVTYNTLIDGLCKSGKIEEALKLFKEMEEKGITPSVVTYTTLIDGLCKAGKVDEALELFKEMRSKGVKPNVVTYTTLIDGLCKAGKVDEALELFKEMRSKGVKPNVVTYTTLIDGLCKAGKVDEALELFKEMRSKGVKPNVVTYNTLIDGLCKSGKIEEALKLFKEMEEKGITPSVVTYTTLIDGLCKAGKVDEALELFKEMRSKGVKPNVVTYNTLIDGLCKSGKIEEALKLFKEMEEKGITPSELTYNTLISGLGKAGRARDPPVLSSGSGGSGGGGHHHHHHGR
Experiment: RPB-ELISA
Details: tags: N-terminal luciferase, C-terminal 6xHis; label: 5'-biotin; ssRNA
Description: RNA probes consisting of a designed 30-base sequence containing 18 bases of the target sequence and modified by biotinylation at the 5′ end (RNA_1, RNA_2, RNA_3, RNA_4, and RNA_5, SEQ ID NOS: 61 to 65) were synthesized (Grainer). To a streptavidin-coated plate (Thermo fisher), the 5′-end biotinylated RNA probes were added, reaction was allowed at room temperature for 30 minutes, and the plate was washed with a lysis buffer (20 mM Tris-HCl, pH 7.6, 150 mM NaCl, 5 mM MgCl₂, 0.5% NP-40, 1 mM DTT, 0.1% BSA). For background measurement, wells to which RNA was not added, but 100 μL of the lysis buffer, 1 μL of 100 mM DTT, and 1 μL of 40 unit/4 RNase inhibitor (Takara, 2313A) were added were also prepared. Then, 200 μL of a blocking buffer (20 mM Tris-HCl, pH 7.6, 150 mM NaCl, 5 mM MgCl₂, 0.5% NP-40, 1 mM DTT, 1% BSA) was added, and the plate surface was blocked at room temperature for 30 minutes. Then, 100 μL of E. coli lysate containing luciferase-fused PPR protein having a luminescence level of 1.5×10⁸ LU/μL was added to each well, and the binding reaction was allowed at room temperature for 30 minutes. The well was washed 5 times with 200 μL of a washing buffer (20 mM Tris-HCl, pH 7.6, 150 mM NaCl, 5 mM MgCl₂, 0.5% NP-40, 1 mM DTT). […] The background (luminescence signal value obtained with adding the PPR protein and without adding RNA) was subtracted from the luminescences of the samples to which a solution containing each RNA and PPR protein was added, and the obtained values were used as the binding powers between the PPR protein and RNA.
By using the V3.1 motif, PPR proteins for the same 23 kinds of target sequences were similarly prepared (SEQ ID NOS: 411 to 433 for the nucleotide sequences, and SEQ ID NOS: 434 to 456 for the amino acid sequences), and bindings of all the combinations were analyzed by using RPB-ELISA. The experimental method was the same as that used in Example 3.

| Sequence | binding signal |
| --- | --- |
| GGUGGUGAGGCCCUGGGC | 20.6 log2 luminescence |
| GUGGGGGUGGUAGGAAAU | 22.6 log2 luminescence |
